From PubChem BioAssay come the findings set out here.

Broadly, the inhibition is the drop in the measured response relative to a control, in per cent.

Assay [1] is described as follows: viability loss with induced miR-34 in A549 – imaging, A549 dox-inducible miR-34, nuclei and caspase counts, primary screen (AID 1347080;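 active = compounds whose cell count with miR-34 switched on is under 0.7 times the count with it off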). Particulars: A549 miR-34 inducible, Hoechst nuclei count, 48 h.
A short description of assay [2]: MELAS cybrid and Rieske KO viability enhancers – cell-based, MELAS cybrids, Rieske KO mouse fibroblasts, CellTiter-Glo, primary screen (AID 1508586;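 active = mean z-score across replicates of 1.96 or higher in either the MELAS or the Rieske mutant cell line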;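 also: z relative to plate mean and SD of compound and empty wells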). Particulars: low glucose.
A short description of assay [3]: galactose survival enhancers in mitochondrial complex I cybrids – cell-based, galactose medium, ATP luminescence, primary screen (AID 1645843;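 active = z-score of at least 1.8 in each of two replicates, scored against plate mean and spread of sample wells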;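 also: positive z means more ATP and so rescue of galactose-driven cybrid death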). Particulars: complex I mutant cybrid cells, 72 h, stronger effect = higher value.
The nature of assay [4]: growth inhibition, single agent or in combination, cell-based, chromothripsis tumors, cisplatin or BGB combos (AID 1671449).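 Also: cells exposed for 96 hours; 0% = vehicle DMSO and 100% = killing by high DMSO.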 Particulars: LFS_MB_P medulloblastoma cells.
Assay [5] in a line: growth inhibition, single agent and combos, cell-based, chromothripsis tumors, cisplatin or BGB combos (AID 1671450).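 Also: cells exposed to compound for four days; 0% = vehicle DMSO and 100% = cell killing by high DMSO.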 Particulars: HDN33 neuroblastoma cells, stronger effect = higher value.
A short description of assay [6]: growth inhibition, single agents and combos, ICB984, cell-based, cisplatin or BGB combos, synergistic combos for chromothripsis tumors (AID 1671451; call rule not given here;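 also: cells exposed for 96 hours before readout; 0% = vehicle DMSO and 100% = killing by high DMSO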). Particulars: ICB984 medulloblastoma cells, drug combinations, stronger effect = higher value.
The nature of assay [7]: growth inhibition, single agents and combos, LFS_MB_1R, cell-based, cisplatin or BGB combos, synergistic combos for chromothripsis tumors (AID 1671452).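 Also: cells exposed for 96 hours before readout.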 Particulars: LFS_MB_1R medulloblastoma cells, stronger effect = higher value.
Assay [8] in a line: growth inhibition, single agents and combos, HTB85, cell-based, BGB or cisplatin IC20 combos, synergistic combos for chromothripsis tumors (AID 1671453).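 Also: cells exposed for 96 hours before readout; 0% = vehicle DMSO and 100% = high DMSO killing control.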 Particulars: HTB85 osteosarcoma cells, drug combinations, stronger effect = higher value.
A short description of assay [9]: growth inhibition, single agents and combos, CRL2098, cell-based, BGB or cisplatin IC20 combos, synergistic combos for chromothripsis tumors (AID 1671454).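 Also: cells exposed for 96 h before readout; 0% = vehicle DMSO and 100% = killing by high DMSO.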 Particulars: CRL2098 osteosarcoma cells, drug combinations, stronger effect = higher value.
A short description of assay [10]: growth inhibition, single agents and combos, HD-MB03, cell-based, BGB or cisplatin IC20 combos, synergistic combos for chromothripsis tumors (AID 1671455; in the data active = inhibition above about 83%;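 also: 0% = vehicle DMSO and 100% = high DMSO as cytotoxic control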). Particulars: HD-MB03 medulloblastoma cells, stronger effect = higher value.
Assay [11] can be described thus: growth inhibition, single agents and combos, UWB1.289, cell-based, BGB or cisplatin combos, synergistic combos for chromothripsis tumors (AID 1671456).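 Also: cells exposed to compound for four days; 0% = vehicle DMSO and 100% = killing by high DMSO.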 Particulars: UWB1.289 ovarian carcinoma cells, stronger effect = higher value.
Assay [12] in a line: growth inhibition, single agents and combos, LFS_MB_2R, cell-based, cisplatin combos, synergistic combos for chromothripsis tumors (AID 1671457).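 Also: cells exposed to compound for four days before readout.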 Particulars: LFS_MB_2R medulloblastoma cells, stronger effect = higher value.
Assay [13] can be described thus: growth inhibition, MDA-MB-436, cell-based, BGB or cisplatin combos, synergistic combos for chromothripsis tumors (AID 1671458; call rule not given here;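 also: cells exposed for 96 hours; 0% = vehicle DMSO and 100% = killing by high DMSO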). Particulars: MDA-MB-436 breast carcinoma growth inhibition, drug combinations, stronger effect = higher value.
A short description of assay [14]: UWB1.289_BRCA1 ovarian cancer growth, cell-based, BGB or cisplatin combinations (AID 1671459). Particulars: UWB1.289 BRCA1 ovarian carcinoma, drug combinations, stronger effect = higher value.
A short description of assay [15]: drug combination toxicity in non-malignant astrocytes – cell-based, BGB or cisplatin IC20 combos, cytotoxicity control for chromothriptic childhood tumor combination screen (AID 1671460).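 Also: cells exposed to compounds for 96 hours before viability readout; 0% = vehicle and 100% = killing control.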 Particulars: Human astrocytes, viability inhibition, drug combinations, at 0.5 µM, stronger effect = higher value.
Assay [16] is described as follows: BT084 cell growth, single and combined drugs, ICGC_MB145, cisplatin and BGB IC40 combos (AID 1671461).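 Also: cells exposed to drugs for 96 hours; 0% = vehicle DMSO and 100% = high DMSO full killing control.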 Particulars: BT084 medulloblastoma cells, drug combinations, stronger effect = higher value.
Assay [17] in a line: RCMB18 cell growth, single agent and combined, cisplatin and BGB IC40 combos (AID 1671462).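 Also: cells exposed to compound for four days.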 Particulars: RCMB18 medulloblastoma cells, stronger effect = higher value.
Assay [18] can be described thus: CRL1545 cell growth, single agent and combined, cisplatin and BGB IC20 combos (AID 1671464).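 Also: cells exposed to compound for 96 hours before readout; 0% = vehicle DMSO and 100% = high DMSO killing control.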 Particulars: CRL1545 osteosarcoma cells, stronger effect = higher value.
[19] abbreviates: stronger effect = lower value, cell number ratio, induced over uninduced.
[20] abbreviates: measured here: relative caspase fold change +Dox/-Dox.
Setting [21] is: measured here: total cells with miR-34 induction, stronger effect = lower value.
Setting [22] is: measured here: total cells without miR-34 induction.
Setting [23] is: MELAS cybrid survival, CellTiter-Glo 48 h, stronger effect = higher value.
The mark [24] stands for this setting: Rieske KO mouse fibroblast survival, CellTiter-Glo 72 h.
[25] abbreviates: measured here: combination with BGB IC40, at 0.05 µM.
The mark [26] stands for this setting: measured here: with BGB IC20 combination, at 0.5 µM.
[27] abbreviates: measured here: with cisplatin IC20 combination, at 0.5 µM.
Setting [28] is: measured here: combination with cisplatin, at 0.5 µM.
[29] abbreviates: measured here: combination with cisplatin, at 5 µM.

Values joined by “and” are separate entries in the source; they are usually repeats but may differ in a detail not shown here. Equal values may be shown once. Active and inactive are the calls of the source. Rule as the data show it, unless noted: active = inhibition above about 80%; inactive = the rest.

For the molecule `c1nc(N2CCOCC2)c2[nH]cnc2n1`, the fold change in [1] (setting [19]) is 0.913 (inactive); in assay [1] (setting [20]), 0.416. Further, the results for the cell count in assay [1] (setting [21]) and in assay [1] (setting [22]) were 8460 and 9270, respectively. For the same molecule, the values for the z-score in assay [2] (setting [23]), in assay [2] (setting [24]) and in assay [3] were -0.198 (inactive), -0.176 and 1.15 (inactive), respectively.
On to `CCOC(=O)c1c(C)n[nH]c1C`, for which the values for the fold change in assay [1] (setting [19]) and in assay [1] (setting [20]) were 0.871 (inactive) and 0.655, respectively. Also, the cell count in assay [1] (setting [21]) amounted to 8840; in assay [1] (setting [22]), 10200. In addition, the z-score is 0.691 (inactive) in [2] (setting [23]), -0.58 in assay [2] (setting [24]) and 0.425 (inactive) in [3].
Consider `COc1cccc2c(=O)n(C(C)Cn3cccn3)cnc12` (configuration not stated), for which the fold change in assay [1] (setting [19]) was 0.936 (inactive); in assay [1] (setting [20]), 1.36. Further, the cell count in [1] (setting [21]) is 9030; in [1] (setting [22]), 9650. Moreover, the z-score in assay [2] (setting [23]) is -0.113 (inactive); in assay [2] (setting [24]), -1.21; in assay [3], -0.305 (inactive).
Turning to `O=[N+]([O-])c1ccc2[nH]ncc2c1`, the figures for the fold change in [1] (setting [19]) and in assay [1] (setting [20]) were 0.885 (inactive) and 0.558, respectively. The values for the cell count in [1] (setting [21]) and in assay [1] (setting [22]) were 8690 and 9820, respectively. The z-score is 0.727 (inactive) in assay [2] (setting [23]), -0.415 in assay [2] (setting [24]) and -0.195 (inactive) in assay [3].
For the molecule `CCn1ncc(NC(=O)Cn2cc(-c3cccc(-n4cccn4)c3)cn2)n1`, the fold change in [1] (setting [19]) is 0.876 (inactive); in assay [1] (setting [20]), 1.27. Moreover, the cell count came out at 2160 in assay [1] (setting [21]) and 2470 in assay [1] (setting [22]). For the same molecule, the z-score was -0.0561 (inactive) in assay [2] (setting [23]), -0.379 in assay [2] (setting [24]) and -0.505 (inactive) in [3].
Regarding `COc1cccc(-n2cc(-c3ccnc(NCCc4cnc[nH]4)n3)cn2)c1`, the fold change in [1] (setting [19]) was 0.891 (inactive); in [1] (setting [20]), 1.29. The cell count in assay [1] (setting [21]) was 7850; in assay [1] (setting [22]), 8810. Also, the z-score in assay [2] (setting [23]) is -0.718 (inactive); in [2] (setting [24]), 0.696; in assay [3], 1.87 (inactive).
Take `Cc1cn(C2C=CC(CO)O2)c(=O)[nH]c1=O` (configuration not stated): the fold change is 0.962 (inactive) and 0.935 (inactive) in assay [1] (setting [19]); 1.05 and 0.911 in assay [1] (setting [20]). The cell count in [1] (setting [21]) was 8970 and 7330; in assay [1] (setting [22]), 9320 and 7840. In addition, the z-score in [2] (setting [23]) is -0.48 (inactive); in [2] (setting [24]), 0.518; in assay [3], 0.42 (inactive). The inhibition in assay [4] (at 0.5 µM, stronger effect = higher value) was -20.9% (inactive); in [4] (measured here: combination with BGB IC20, at 0.005 µM) it was -5.29%; in [4] (measured here: combination with BGB IC40, at 0.005 µM), -35%; in assay [4] (setting [25]), -15.2%; in [4] (measured here: combination with cisplatin, at 0.5 µM, stronger effect = higher value), -28.2%; in [4] (measured here: combination with cisplatin, at 5 µM, stronger effect = higher value), -24.4%. Also, the inhibition in assay [5] (BGB combo, at 5 µM) is -42.2%; in [5] (at 0.5 µM), -34.4% (inactive); in [5] (cisplatin combo, at 5 µM) it was -46.6%; in assay [5] (setting [26]) it was -50.9%; in assay [5] (setting [27]), -24.2%; in assay [5] (single agent, at 5 µM), -41%. For the same molecule, the inhibition in [6] (BGB IC20 combo, at 0.005 µM) was -4.4%; in [6] (BGB IC40 combo, at 0.005 µM), -46.7%; in [6] (BGB IC40 combo, at 0.05 µM) it was -3.74%; in assay [6] (at 0.5 µM) it was -26.7% (inactive); in assay [6] (cisplatin combo, at 0.05 µM), -6.64%; in assay [6] (cisplatin combo, at 0.5 µM) it was -35.4%. Moreover, the inhibition in assay [6] (cisplatin combo, at 5 µM) was -36.2%; in [6] (measured here: 5 uM single agent, at 5 µM), -29.8%; in assay [7] (at 0.5 µM), -29.1% (inactive); in [7] (setting [25]), -18.5%; in assay [7] (setting [28]), -42.3%; in assay [7] (setting [29]), -74.7%. Moreover, the inhibition in assay [8] (at 0.5 µM) was -32.3% (inactive); in assay [8] (measured here: with BGB IC20, at 0.5 µM) it was -52.5%; in assay [8] (measured here: with BGB IC20, at 5 µM) it was -73.7%; in [8] (measured here: with cisplatin IC20, at 0.5 µM), -25.1%; in [8] (measured here: with cisplatin IC20, at 5 µM) it was -14.5%; in [8] (single agent, at 5 µM), 6.05%. Moreover, the inhibition in assay [9] (at 0.5 µM) was -98.7% (inactive); in assay [9] (measured here: combination with BGB at IC20, at 0.5 µM) it was -91.8%; in [9] (measured here: combination with cisplatin at IC20, at 0.5 µM), -105%; in [10] (at 0.5 µM), -18.8% (inactive); in [10] (measured here: combo with BGB at IC20, at 0.5 µM) it was -15.9%; in assay [10] (measured here: combo with cisplatin at IC20, at 0.5 µM), -28%. The inhibition was -10.5% (inactive) in [11] (at 0.5 µM); -4.7% in assay [11] (measured here: inhibition with BGB combination, at 0.05 µM); -16.8% in [11] (measured here: inhibition with cisplatin combination, at 0.05 µM); -12.5% (inactive) in assay [12] (at 0.5 µM); -17.8% in assay [12] (setting [28]); -34.1% in assay [12] (setting [29]). The inhibition was -24% (inactive) in assay [13] (at 0.5 µM); -19.7% in assay [13] (measured here: BGB combination, at 0.5 µM); -23.5% in assay [13] (measured here: BGB combination, at 5 µM); -37.6% in assay [13] (measured here: cisplatin combination, at 0.5 µM); -21% in assay [13] (measured here: cisplatin combination, at 5 µM); -25.5% in assay [14] (BGB combination, concentration series, at 5 µM). Further, the inhibition was -15.9% (inactive) in assay [14] (at 0.5 µM); -8.88% in assay [14] (cisplatin combination, concentration series, at 5 µM); -7.19% (inactive) in [15]; -8.45% in assay [15] (measured here: combo with BGB IC20); -23.8% in assay [15] (measured here: combo with cisplatin IC20); -17.7% (inactive) in [16] (at 0.5 µM). Also, the inhibition in assay [16] (cisplatin combination, at 0.5 µM) was -7.07%; in assay [16] (cisplatin combination, at 5 µM), -5.39%; in [16] (measured here: BGB IC40 combination 0.05 uM, at 0.05 µM), -19.6%; in [16] (single agent, at 5 µM) it was -14%; in [17] (at 0.5 µM), -28.5% (inactive); in assay [17] (cisplatin combo, at 5 µM), -44.1%. Further, the inhibition in [17] (measured here: BGB IC40 combination, at 0.05 µM) was -19.7%; in [17] (setting [28]) it was -44.8%; in assay [17] (single agent, at 5 µM), -28.1%; in [18] (at 0.5 µM), -40.6% (inactive); in assay [18] (setting [26]) it was -40.6%; in [18] (setting [27]) it was -43.7%. In addition, the inhibition in assay [18] (single agent, at 0.05 µM) was -24.2%; in [18] (single agent, at 5 µM), -21.8%.
